# Experimental data published in ChEMBL document CHEMBL1961873, “Compounds: GSK PKIS; Assays: Nanosyn kinase panel” (2012).
# What was measured:
# [1] = biological target: Sphingosine kinase 1 (Homo sapiens) (UniProt Q9NYA1); details: at 1 µM;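 note: mean SPHK1 inhibition value reported from the GSK PKIS kinase panel screen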
# [2] = biological target: T1, Sphingosine kinase 2 (Homo sapiens) (UniProt Q9NRA0); details: at 0.1 µM
# T1 sequence (whole entry): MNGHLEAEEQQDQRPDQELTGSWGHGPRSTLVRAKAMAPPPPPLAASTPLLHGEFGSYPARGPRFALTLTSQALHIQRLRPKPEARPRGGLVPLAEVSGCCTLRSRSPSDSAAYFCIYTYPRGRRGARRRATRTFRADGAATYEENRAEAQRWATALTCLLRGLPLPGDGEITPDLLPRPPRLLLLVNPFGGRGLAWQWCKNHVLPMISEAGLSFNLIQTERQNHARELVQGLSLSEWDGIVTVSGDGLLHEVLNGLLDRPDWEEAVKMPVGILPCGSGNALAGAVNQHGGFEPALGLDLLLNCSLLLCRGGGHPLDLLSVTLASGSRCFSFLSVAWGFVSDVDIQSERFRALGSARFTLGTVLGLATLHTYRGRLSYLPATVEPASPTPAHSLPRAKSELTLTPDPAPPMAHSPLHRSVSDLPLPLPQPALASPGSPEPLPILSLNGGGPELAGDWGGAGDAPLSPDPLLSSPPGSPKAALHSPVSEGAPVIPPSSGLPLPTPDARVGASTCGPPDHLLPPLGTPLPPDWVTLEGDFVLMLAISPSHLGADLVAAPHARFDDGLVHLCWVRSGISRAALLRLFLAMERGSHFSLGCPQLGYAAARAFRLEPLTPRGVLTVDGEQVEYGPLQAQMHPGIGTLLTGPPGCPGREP
# [3] = biological target: T1, Sphingosine kinase 2 (Homo sapiens); details: at 1 µM
# [4] = biological target: Casein kinase II subunit alpha (Homo sapiens) (UniProt P68400); details: at 0.1 µM
# [5] = biological target: Casein kinase II subunit alpha (Homo sapiens) (UniProt P68400); details: at 1 µM
# [6] = biological target: T2, Inhibitor of nuclear factor kappa-B kinase subunit alpha (Homo sapiens) (UniProt O15111); details: at 0.1 µM
# T2 sequence (whole entry): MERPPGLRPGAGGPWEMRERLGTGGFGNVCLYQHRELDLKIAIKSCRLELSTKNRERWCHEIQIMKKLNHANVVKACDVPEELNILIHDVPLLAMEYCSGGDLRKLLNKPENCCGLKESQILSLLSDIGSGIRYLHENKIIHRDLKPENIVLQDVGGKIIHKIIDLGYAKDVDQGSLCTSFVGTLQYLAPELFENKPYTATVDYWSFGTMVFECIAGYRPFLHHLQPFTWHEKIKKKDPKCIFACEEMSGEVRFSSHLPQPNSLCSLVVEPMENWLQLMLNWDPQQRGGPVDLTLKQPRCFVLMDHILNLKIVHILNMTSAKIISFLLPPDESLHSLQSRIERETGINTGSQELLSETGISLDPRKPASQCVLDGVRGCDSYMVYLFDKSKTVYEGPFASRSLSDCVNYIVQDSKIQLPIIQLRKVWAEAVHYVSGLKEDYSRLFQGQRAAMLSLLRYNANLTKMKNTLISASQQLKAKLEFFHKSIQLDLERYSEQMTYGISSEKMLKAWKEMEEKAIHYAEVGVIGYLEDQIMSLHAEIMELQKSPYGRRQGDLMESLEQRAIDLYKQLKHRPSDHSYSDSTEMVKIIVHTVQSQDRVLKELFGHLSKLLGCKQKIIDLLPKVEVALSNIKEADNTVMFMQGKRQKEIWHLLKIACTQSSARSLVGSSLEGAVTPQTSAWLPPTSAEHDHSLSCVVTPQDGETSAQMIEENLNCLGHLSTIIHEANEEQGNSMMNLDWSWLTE
# [7] = biological target: T2, Inhibitor of nuclear factor kappa-B kinase subunit alpha (Homo sapiens); details: at 1 µM
# [8] = biological target: T3, Inhibitor of nuclear factor kappa-B kinase subunit beta (Homo sapiens) (UniProt O14920); details: at 0.1 µM
# T3 sequence (whole entry): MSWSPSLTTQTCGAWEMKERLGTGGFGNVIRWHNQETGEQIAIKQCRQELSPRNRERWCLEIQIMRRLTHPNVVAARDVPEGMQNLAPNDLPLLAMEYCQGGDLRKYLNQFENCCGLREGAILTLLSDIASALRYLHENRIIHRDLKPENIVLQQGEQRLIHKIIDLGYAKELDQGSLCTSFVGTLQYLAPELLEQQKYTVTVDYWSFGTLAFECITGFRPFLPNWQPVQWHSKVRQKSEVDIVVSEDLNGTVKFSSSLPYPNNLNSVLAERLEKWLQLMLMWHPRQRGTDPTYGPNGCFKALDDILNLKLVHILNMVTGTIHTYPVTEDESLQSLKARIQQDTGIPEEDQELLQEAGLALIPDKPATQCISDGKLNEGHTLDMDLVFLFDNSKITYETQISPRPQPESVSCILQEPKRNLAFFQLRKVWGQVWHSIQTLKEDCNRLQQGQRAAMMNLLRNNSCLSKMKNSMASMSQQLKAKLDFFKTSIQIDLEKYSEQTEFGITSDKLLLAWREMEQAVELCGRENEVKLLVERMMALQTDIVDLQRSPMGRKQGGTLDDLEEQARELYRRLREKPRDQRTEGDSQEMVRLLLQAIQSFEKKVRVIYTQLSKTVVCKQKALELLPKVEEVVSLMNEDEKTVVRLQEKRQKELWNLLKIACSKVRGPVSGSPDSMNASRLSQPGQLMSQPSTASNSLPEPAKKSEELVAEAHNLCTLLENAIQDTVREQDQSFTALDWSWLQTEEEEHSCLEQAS
# [9] = biological target: T3, Inhibitor of nuclear factor kappa-B kinase subunit beta (Homo sapiens); details: at 1 µM
# [10] = biological target: T4, Inhibitor of nuclear factor kappa-B kinase subunit epsilon (Homo sapiens) (UniProt Q14164); details: at 0.1 µM
# T4 sequence (whole entry): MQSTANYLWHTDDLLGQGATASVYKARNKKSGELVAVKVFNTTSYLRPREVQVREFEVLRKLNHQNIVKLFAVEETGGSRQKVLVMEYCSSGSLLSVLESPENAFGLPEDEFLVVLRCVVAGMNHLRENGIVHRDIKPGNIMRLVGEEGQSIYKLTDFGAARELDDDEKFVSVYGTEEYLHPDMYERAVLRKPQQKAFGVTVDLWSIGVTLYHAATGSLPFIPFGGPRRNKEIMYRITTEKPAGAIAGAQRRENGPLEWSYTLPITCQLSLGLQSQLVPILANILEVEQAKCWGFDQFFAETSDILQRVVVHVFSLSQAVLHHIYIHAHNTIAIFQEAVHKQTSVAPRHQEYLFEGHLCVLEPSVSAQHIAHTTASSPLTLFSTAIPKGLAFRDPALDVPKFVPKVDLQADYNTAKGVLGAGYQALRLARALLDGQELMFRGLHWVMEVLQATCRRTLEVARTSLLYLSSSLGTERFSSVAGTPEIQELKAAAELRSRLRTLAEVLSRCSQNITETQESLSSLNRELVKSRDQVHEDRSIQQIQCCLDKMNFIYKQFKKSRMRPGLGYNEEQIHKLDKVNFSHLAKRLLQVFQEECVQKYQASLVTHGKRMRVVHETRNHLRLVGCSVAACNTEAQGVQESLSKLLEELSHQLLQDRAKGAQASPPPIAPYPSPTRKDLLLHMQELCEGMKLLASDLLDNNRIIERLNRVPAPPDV
# [11] = biological target: T4, Inhibitor of nuclear factor kappa-B kinase subunit epsilon (Homo sapiens); details: at 1 µM
# [12] = biological target: T5, Serine/threonine-protein kinase Nek1 (Homo sapiens) (UniProt Q96PY6); details: at 0.1 µM
# T5 sequence (whole entry): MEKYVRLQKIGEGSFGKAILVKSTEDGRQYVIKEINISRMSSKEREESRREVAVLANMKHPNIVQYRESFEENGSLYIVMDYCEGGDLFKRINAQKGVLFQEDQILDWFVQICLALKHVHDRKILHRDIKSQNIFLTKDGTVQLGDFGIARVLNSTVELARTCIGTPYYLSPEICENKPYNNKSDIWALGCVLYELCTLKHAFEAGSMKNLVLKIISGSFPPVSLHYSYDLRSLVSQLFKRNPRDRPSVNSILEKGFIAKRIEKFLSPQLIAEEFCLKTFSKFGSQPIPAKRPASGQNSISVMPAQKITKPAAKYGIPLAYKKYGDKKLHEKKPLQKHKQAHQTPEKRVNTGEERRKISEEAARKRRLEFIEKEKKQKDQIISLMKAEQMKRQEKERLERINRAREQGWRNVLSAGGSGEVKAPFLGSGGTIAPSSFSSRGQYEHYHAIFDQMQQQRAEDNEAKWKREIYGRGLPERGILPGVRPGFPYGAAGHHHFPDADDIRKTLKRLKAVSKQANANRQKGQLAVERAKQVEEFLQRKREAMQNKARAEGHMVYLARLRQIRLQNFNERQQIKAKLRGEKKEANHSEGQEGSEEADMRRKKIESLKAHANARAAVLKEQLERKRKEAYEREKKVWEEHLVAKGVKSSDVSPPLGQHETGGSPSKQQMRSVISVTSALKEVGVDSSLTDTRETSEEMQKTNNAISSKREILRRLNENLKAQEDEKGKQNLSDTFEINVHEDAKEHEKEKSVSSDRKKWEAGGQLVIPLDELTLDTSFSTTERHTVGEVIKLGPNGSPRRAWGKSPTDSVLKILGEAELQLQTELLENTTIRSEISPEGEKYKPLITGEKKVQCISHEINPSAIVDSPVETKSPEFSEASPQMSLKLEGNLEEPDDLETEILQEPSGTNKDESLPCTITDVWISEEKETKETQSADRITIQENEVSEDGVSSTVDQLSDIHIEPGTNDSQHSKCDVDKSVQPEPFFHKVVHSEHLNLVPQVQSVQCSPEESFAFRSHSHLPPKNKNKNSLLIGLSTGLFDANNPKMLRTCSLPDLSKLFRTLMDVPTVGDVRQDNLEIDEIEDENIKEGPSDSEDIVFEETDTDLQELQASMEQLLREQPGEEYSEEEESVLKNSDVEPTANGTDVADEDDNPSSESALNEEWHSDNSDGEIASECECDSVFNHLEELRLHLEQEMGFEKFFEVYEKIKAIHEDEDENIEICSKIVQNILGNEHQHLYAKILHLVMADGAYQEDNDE
# [13] = biological target: T5, Serine/threonine-protein kinase Nek1 (Homo sapiens); details: at 1 µM
# [14] = biological target: T6, Serine/threonine-protein kinase Nek2 (Homo sapiens) (UniProt P51955); details: at 0.1 µM
# T6 sequence (whole entry): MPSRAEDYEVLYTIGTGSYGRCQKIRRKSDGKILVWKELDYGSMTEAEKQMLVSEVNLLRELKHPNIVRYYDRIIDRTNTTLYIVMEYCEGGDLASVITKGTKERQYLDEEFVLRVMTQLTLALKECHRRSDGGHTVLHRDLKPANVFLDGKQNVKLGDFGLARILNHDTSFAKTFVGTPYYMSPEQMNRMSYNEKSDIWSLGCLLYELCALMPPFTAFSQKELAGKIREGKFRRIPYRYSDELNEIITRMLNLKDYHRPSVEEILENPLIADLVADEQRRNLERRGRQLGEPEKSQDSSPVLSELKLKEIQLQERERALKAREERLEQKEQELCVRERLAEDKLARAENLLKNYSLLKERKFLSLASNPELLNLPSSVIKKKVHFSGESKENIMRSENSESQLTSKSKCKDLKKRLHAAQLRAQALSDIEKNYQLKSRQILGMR
# [15] = biological target: T6, Serine/threonine-protein kinase Nek2 (Homo sapiens); details: at 1 µM
# [16] = biological target: Serine/threonine-protein kinase Nek6 (Homo sapiens) (UniProt Q9HC98); details: at 0.1 µM
# [17] = biological target: Serine/threonine-protein kinase Nek6 (Homo sapiens) (UniProt Q9HC98); details: at 1 µM
# [18] = biological target: Serine/threonine-protein kinase Nek7 (Homo sapiens) (UniProt Q8TDX7); details: at 0.1 µM
# [19] = biological target: Serine/threonine-protein kinase Nek7 (Homo sapiens) (UniProt Q8TDX7); details: at 1 µM
# [20] = biological target: T7, Serine/threonine-protein kinase Nek9 (Homo sapiens) (UniProt Q8TD19); details: at 0.1 µM;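 note: reported value is the mean percent inhibition of NEK9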
# T7 sequence (whole entry): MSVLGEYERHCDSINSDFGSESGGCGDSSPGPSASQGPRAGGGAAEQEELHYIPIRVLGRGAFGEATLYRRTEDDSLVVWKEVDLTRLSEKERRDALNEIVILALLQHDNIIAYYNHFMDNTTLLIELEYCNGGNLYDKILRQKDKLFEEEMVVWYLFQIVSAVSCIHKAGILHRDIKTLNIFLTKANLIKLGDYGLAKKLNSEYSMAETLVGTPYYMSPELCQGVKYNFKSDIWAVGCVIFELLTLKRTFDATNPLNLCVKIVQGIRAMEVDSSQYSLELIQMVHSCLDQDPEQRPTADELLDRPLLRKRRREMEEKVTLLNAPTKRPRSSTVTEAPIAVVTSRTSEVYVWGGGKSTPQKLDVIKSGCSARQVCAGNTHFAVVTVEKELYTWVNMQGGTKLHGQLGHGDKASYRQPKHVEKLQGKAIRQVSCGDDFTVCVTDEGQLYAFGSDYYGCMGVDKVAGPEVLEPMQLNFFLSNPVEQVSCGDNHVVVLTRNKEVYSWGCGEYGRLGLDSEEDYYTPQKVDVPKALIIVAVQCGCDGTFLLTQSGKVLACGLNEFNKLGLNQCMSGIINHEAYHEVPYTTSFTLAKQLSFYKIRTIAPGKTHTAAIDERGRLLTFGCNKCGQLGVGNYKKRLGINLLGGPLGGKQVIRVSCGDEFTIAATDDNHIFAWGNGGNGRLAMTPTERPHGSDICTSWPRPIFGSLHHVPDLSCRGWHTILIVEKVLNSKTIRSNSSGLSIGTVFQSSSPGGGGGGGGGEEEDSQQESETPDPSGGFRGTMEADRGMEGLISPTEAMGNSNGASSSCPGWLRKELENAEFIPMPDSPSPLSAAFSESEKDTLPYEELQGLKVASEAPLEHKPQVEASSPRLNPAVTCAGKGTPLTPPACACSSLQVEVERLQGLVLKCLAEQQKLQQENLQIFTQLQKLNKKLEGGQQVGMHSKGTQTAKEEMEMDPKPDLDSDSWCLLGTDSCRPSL
# Sequence of Serine/threonine-protein kinase Nek6 (Homo sapiens) (Q9HC98 whole entry): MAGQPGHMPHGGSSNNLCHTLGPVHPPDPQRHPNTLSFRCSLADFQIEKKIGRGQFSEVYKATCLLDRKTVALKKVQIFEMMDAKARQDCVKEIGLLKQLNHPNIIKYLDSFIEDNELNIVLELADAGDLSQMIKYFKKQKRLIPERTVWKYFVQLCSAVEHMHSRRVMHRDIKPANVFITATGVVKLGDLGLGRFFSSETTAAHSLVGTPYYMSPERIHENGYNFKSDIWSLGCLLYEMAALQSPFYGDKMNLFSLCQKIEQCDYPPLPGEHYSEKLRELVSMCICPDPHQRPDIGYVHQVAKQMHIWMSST
# Sequence of Serine/threonine-protein kinase Nek7 (Homo sapiens) (Q8TDX7 whole entry, looked up): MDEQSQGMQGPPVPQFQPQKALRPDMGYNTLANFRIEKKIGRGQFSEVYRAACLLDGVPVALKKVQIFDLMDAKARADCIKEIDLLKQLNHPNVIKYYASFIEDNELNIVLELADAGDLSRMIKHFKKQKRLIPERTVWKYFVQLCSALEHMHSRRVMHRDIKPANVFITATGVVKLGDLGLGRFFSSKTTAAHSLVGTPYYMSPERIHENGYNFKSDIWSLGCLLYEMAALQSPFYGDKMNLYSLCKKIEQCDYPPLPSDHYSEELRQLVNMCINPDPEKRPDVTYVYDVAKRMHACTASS
# Sequence of Casein kinase II subunit alpha (Homo sapiens) (P68400 whole entry, looked up): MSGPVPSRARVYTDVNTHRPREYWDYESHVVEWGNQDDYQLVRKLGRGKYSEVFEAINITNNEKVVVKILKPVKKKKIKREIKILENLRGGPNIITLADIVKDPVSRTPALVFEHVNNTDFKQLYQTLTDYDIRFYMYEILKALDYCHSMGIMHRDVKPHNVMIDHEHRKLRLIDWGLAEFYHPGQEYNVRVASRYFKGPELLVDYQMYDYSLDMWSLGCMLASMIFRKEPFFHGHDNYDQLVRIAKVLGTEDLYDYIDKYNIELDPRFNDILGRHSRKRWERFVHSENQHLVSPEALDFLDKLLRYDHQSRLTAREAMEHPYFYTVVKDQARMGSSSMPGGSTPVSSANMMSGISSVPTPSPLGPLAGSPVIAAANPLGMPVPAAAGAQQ
# Sequence of Sphingosine kinase 1 (Homo sapiens) (Q9NYA1 whole entry): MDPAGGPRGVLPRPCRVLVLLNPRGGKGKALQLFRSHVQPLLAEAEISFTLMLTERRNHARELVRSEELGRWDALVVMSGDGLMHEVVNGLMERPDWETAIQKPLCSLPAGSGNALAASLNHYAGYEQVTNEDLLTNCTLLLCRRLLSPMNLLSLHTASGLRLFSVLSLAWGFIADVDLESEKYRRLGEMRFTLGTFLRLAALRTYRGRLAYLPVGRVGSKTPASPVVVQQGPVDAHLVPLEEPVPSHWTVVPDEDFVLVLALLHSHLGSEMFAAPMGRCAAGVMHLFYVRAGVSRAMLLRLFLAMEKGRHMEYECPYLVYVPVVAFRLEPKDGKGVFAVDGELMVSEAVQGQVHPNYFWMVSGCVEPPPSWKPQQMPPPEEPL
smiles,measurement,setting,value
CCn1c(-c2nonc2N)nc2c(C#CC(C)(C)O)nc(OC[C@@H](N)c3ccccc3)cc21,inhibition,[1],2.57%
same,inhibition,[2],-1.25%
same,inhibition,[3],-2.35%
same,inhibition,[4],0.95%
same,inhibition,[5],1.36%
same,inhibition,[6],4.77%
same,inhibition,[7],2.26%
same,inhibition,[8],-2.58%
same,inhibition,[9],-1.93%
same,inhibition,[10],0.47%
same,inhibition,[11],34.9%
same,inhibition,[12],0.04%
same,inhibition,[13],3.08%
same,inhibition,[14],-1.09%
same,inhibition,[15],1.53%
same,inhibition,[16],-0.14%
same,inhibition,[17],3.35%
same,inhibition,[18],0.12%
same,inhibition,[19],-0.33%
same,inhibition,[20],-3.59%
